According to PubChem BioAssay AID1159580 (chemical genetic matrix, 2015):
Hit rate of the full screen: of about 5,500 compounds, about 2,000 (36%) were called active. About 18% were inconclusive and are not listed. Cut-off read from the data, not from the text of the source: active = normalized growth mostly below about 0.91 (no sharp cut-off); inconclusive = no clear call, values can overlap the other calls; inactive = mostly above about 0.92. The list shows a part of the results.

Test: chemical genetic growth profiling, strain panel (AID 1159580);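 note: tested at 20 µM; growth read once vehicle control cultures reached saturation at 30 °C; 1 = growth at the plate median or of vehicle wells; lower values mean less growth of the strain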
Settings: growth OD
[1] = S. cerevisiae deletion strains, locus YGR078C, strain PAC10, hits give low values
[2] = S. cerevisiae deletion strains, locus YJR075W, strain HOC1, hits give low values
[3] = S. cerevisiae deletion strains, locus YMR307W, strain GAS1, hits give low values
[4] = S. cerevisiae deletion strains, locus YNL153C, strain GIM3, hits give low values
[5] = S. cerevisiae deletion strains, locus YNL322C, strain KRE1, hits give low values
[6] = S. cerevisiae deletion strains, locus YPL241C, strain CIN2, hits give low values

Measured: normalized growth

CC(C)(Sc1ccc(CCN(CCCCC2CCCCC2)C(=O)NC2CCCCC2)cc1)C(=O)O
inactive: S. cerevisiae deletion strains, locus YAL040C, strain CLN3, hits give low values 1.06 | S. cerevisiae deletion strains, locus YCL061C, strain MRC1 (second series), hits give low values 0.994 | S. cerevisiae deletion strains, locus YDR363W, strain ESC2, hits give low values 1.01 | S. cerevisiae deletion strains, locus YER002W, strain NOP16, hits give low values 1.01 | [1] 1.03 | [2] 1.01 | [3] 0.994 | [4] 0.986 | S. cerevisiae deletion strains, locus YNL175C, strain NOP13, hits give low values 1.01 | S. cerevisiae deletion strains, locus YNL197C, strain WHI3, hits give low values 1.02 | S. cerevisiae deletion strains, locus YNL224C, strain SQS1, hits give low values 1 | [5] 0.994 | S. cerevisiae deletion strains, locus YOR083W, strain WHI5 (second series), hits give low values 0.98 | [6] 1

CC(C)(C)S(=O)(=O)/C(C#N)=C/c1ccc(F)cc1F
inactive: S. cerevisiae deletion strains, locus YAL013W, strain DEP1, hits give low values 0.995 | S. cerevisiae deletion strains, locus YBR229C, strain ROT2, hits give low values 0.999 | S. cerevisiae deletion strains, locus YDL101C, strain DUN1, hits give low values 1 | S. cerevisiae deletion strains, locus YDL134C, strain PPH21, hits give low values 1.01 | S. cerevisiae deletion strains, locus YDR150W, strain NUM1, hits give low values 0.947 | S. cerevisiae deletion strains, locus YEL061C, strain CIN8, hits give low values 1.02 | [1] 0.999 | S. cerevisiae deletion strains, locus YHR030C, strain SLT2, hits give low values 1.08 | S. cerevisiae deletion strains, locus YHR087W, strain rtc3, hits give low values 1.01 | S. cerevisiae deletion strains, locus YJL187C, strain SWE1, hits give low values 1 | S. cerevisiae deletion strains, locus YJR043C, strain POL32, hits give low values 1.01 | [2] 0.987 | S. cerevisiae deletion strains, locus YKL190W, strain CNB1, hits give low values 1.02 | S. cerevisiae deletion strains, locus YLR039C, strain RIC1, hits give low values 0.962 | S. cerevisiae deletion strains, locus YLR058C, strain SHM2 (second series), hits give low values 0.987 | S. cerevisiae deletion strains, locus YLR085C, strain ARP6, hits give low values 1.06 | S. cerevisiae deletion strains, locus YLR262C, strain YPT6, hits give low values 0.954 | S. cerevisiae deletion strains, locus YML094W, strain GIM5, hits give low values 1.03 | S. cerevisiae deletion strains, locus YMR219W, strain ESC1, hits give low values 0.989 | S. cerevisiae deletion strains, locus YMR263W, strain SAP30, hits give low values 0.977 | [3] 1.01 | S. cerevisiae deletion strains, locus YNL128W, strain TEP1, hits give low values 1.01 | [4] 1.01 | S. cerevisiae deletion strains, locus YNL298W, strain CLA4 (second series), hits give low values 1.03 | [5] 0.994 | S. cerevisiae deletion strains, locus YNR030W, strain Alg12, hits give low values 1.01 | S. cerevisiae deletion strains, locus YPL055C, strain LGE1, hits give low values 0.919 | [6] 1.03 | S. cerevisiae deletion strains, locus YPR135W, strain CTF4, hits give low values 1.05 | S. cerevisiae strains, strain wild type, hits give low values 1.03
